# CRFBP-R2 agonist – agonists of human CRF-binding protein/CRF-R2 receptor complex; activation, % at 13.2 µM; AID 588473; HEK293 CRF-R2/CRF-BP, calcium dye fluorescence (FLIPR); percent of saturating CRF peptide response; 350,000 tested, 0.46% active;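 active = activation of at least 50%, plus an integration ratio under a set limit after plate pattern correction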;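 note: plate controls were neutral control wells without compound for no effect and CRF at EC100 for full effect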
# RTF Ca sens inh – cardiac RTF calcium desensitization. P19429+P45379. IANBD-labeled cardiac RTF, Ca2+ fluorescence. inhibition, % at 7.15 µM. 340,000 tested, 0.12% active;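 active = inhibition above the mean inhibition of all tested compounds plus 3 SD, cut at about 17% in these data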;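 note: assay run at fixed EC70 calcium of 1.6 mM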
# IDE cell activ – activators of human insulin-degrading enzyme in cells. 340,000 tested, 0.073% active. P14735. AID 493087. activation, % at 5.96 µM. HEK cells, FAbeta-B cleavage, fluorescence polarization; 0% vehicle, 100% cell-free pure enzyme wells;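 active = activation above the mean of all tested compounds plus 3 SD, set per screening campaign, cut at about 17% in these data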
# Target sequence (P14735 whole entry, looked up): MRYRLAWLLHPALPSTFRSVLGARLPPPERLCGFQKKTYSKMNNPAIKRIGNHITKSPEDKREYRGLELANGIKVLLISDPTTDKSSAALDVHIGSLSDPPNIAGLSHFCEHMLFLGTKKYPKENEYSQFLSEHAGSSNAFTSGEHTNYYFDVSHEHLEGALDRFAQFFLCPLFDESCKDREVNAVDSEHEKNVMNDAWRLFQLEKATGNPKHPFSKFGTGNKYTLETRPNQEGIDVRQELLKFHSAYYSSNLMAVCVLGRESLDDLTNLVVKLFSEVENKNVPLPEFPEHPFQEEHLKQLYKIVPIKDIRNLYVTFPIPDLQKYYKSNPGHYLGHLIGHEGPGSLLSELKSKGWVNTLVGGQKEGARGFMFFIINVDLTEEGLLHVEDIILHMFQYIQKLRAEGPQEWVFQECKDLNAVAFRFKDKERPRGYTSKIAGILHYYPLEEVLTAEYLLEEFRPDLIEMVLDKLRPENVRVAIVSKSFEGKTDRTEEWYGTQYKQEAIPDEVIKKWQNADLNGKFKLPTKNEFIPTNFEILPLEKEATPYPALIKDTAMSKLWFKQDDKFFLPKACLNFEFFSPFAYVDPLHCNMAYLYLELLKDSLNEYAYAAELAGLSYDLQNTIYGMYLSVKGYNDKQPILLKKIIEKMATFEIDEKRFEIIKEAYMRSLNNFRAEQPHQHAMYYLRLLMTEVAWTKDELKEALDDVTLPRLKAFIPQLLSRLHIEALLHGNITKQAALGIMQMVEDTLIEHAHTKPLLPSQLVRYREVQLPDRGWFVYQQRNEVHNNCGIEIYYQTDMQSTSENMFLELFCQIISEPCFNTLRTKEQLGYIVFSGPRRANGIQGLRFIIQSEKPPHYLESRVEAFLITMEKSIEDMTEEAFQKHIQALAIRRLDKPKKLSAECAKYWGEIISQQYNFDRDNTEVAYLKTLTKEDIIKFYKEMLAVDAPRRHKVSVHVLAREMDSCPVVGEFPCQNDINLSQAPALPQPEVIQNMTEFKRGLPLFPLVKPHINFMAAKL
# RTF Ca sens act – cardiac RTF calcium sensitization | 340,000 tested, 0.24% active | activation, % at 7.2 µM | P19429+P45379 | IANBD-labeled TnC RTF fluorescence at EC20 calcium; 0% EC20 calcium, 100% full calcium;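 active = activation above the mean over all tested compounds plus 3 SD, cut at about 30% in these data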;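 note: rise in fluorescence read as greater calcium sensitivity of cardiac thin filaments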
# CRFR2-BP antag – blocks CRF-induced signaling of the CRF-BP/CRF-R2 complex | inhibition, % at 11.8 µM | 350,000 tested, 0.59% active | HEK293 CRF-R2/CRF-BP, CRF-induced calcium fluorescence | AID 588475;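 active = inhibition of the ligand-induced calcium signal above about 50% at the single tested concentration, limit read from the data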
# IDE cell inh – cellular human IDE inhibition; P14735; HEK cells, FAbetaB cleavage, fluorescence polarization; inhibition, % at 5.59 µM; 320,000 tested, 0.41% active;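 active = percent inhibition above the average of all tested compounds plus 3 SD, set per screening campaign, cut at about 16% in these data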;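 note: IDE supplied by intact live HEK cells; FP after avidin binding of uncleaved biotin substrate so inhibition keeps polarization high; 0% = DMSO wells and 100% = 60 µM reference IDE inhibitor Ii1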
# IDE cell inh cf – cellular human IDE inhibition, confirmation; 1,200 tested, 51% active; AID 435028; inhibition, % at 5.59 µM; HEK cells, FAbetaB cleavage, fluorescence polarization; shares compounds with IDE cell inh;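 active = mean inhibition across triplicate wells above the cutoff set by the earlier primary insulin-degrading enzyme screen, cut at about 16% in these data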;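 note: 0% = DMSO wells and 100% = 60 µM reference IDE inhibitor Ii1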
# HEK cytotox – HEK cell cytotoxicity, counter-screen for IDE inhibitors | HEK293 cytotoxicity, ATP luminescence | 1,200 tested, 28% active | shares compounds with IDE cell inh | inhibition, % at 5.59 µM; in the data active = inhibition above about 22%;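 note: 0% = vehicle wells and 100% = reference cytotoxic drug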
# RTF Ca inh conf – confirmation of inhibitors of cardiac thin filament calcium sensitivity; shares compounds with RTF Ca sens inh; reconstituted cardiac thin filaments, calcium sensitivity fluorescence; inhibition, % at 7.15 µM; 360 tested, 8% active; in the data active = inhibition above about 18%
# * marks the source's active call; other numbers are inactive results; i = inactive; / = no result given; ! = a repeat was not active. Only some compounds are listed: those with a hit (about 1.5% of all), similar ones and a draw of the others.
SMILES,CRFBP-R2 agonist,RTF Ca sens inh,IDE cell activ,RTF Ca sens act,CRFR2-BP antag,IDE cell inh,IDE cell inh cf,HEK cytotox,others
O=C1CN=C(c2cccc(Br)c2)c2cc(Br)ccc2N1,-1,3,0,-3,-41,-3,/,/,
Cc1ccc(OP2(=O)Nc3cc(C)c(C)cc3S2)cc1 (configuration not stated),-1,-3,-19,4,-4,/,/,/,
CC1(C)OC(c2ccccc2)=C/C(=C/C=C2C(=O)NC(=S)NC2=O)O1,144*,/,/,/,-194,21*,142*,14,
C=CCN1C(=O)NC(=O)/C(=C/c2ccoc2)C1=O,21,-54,-11,10,-9,19*,10,8,
c1ccc2c(c1)[nH]c1cnccc12,-2,5,5,-3,10,8,/,/,
O=C1NC(=O)N(c2ccc3c(c2)OCO3)C(=O)/C1=C\c1ccc(N2CCCCC2)o1,73*,-88,-34,50*,-38,19*,21*,14,
O=C1NC(=S)NC(=O)C1=Cc1cccc2cc3ccccc3cc12,1,-6,-5,6,1,/,/,/,
O=C1NC(=O)N(c2cccc(Br)c2)C(=O)/C1=C/c1ccsc1,1,6,1,1,-9,22*,6,5,
CCOC(=O)c1c(/N=C/C2C(=O)NC(=S)NC2=O)sc(C)c1C,/,/,/,/,/,6,/,/,
O=C(CF)N(O)c1ccc(C=Cc2ccccc2)cc1,0,-3,0,-5,22,/,/,/,
COC(=O)C(O)(c1ccc(NC(=O)c2cccs2)cc1)C(F)(F)F (configuration not stated),1,/,/,/,-1,6,/,/,
Cc1ccccc1N1CCN(Cc2ccc3c(c2)OCO3)CC1,-1,-5,1,-1,0,4,/,/,
COc1ccc(CN2C(=O)NC(=O)/C(=C/c3cc(OC)c(OC)c(OC)c3)C2=O)cc1,13,-2,-1,7,0,2,/,/,
COc1ccc(CN2C(=O)NC(=O)/C(=C/c3ccoc3)C2=O)cc1,10,-62,-35,20,51*,27*,9,4,
O=C1NC(=O)N(Cc2ccc(F)cc2)C(=O)/C1=C\C=C\c1ccco1,11,-21,-18,8,-59,19*,9,12,
C=CCC1(Nc2ccccc2)CC(C)N(C)CC1C (configuration not stated),34,8,3,-1,-3,-1,/,/,
O=c1cc(C(F)(F)F)c2cc3c4c(c2o1)CCCN4CCC3,173*,i,-94,545*,-134,128*,26*,19,
Fc1ccc(C(OCCN2CCN(CCCc3ccccc3)CC2)c2ccc(F)cc2)cc1,3,17*,9,-3,-15,-3,/,/,RTF Ca inh conf=-2
Cc1ccccc1N1C(=O)NC(=O)/C(=C/c2ccc(N3CCOCC3)o2)C1=O,29,-61,-11,51*,-21,27*,19*,3,
O=c1c2ccccc2nc(/C=C/c2ccc(O)c(O)c2)n1-c1ccccc1,6,-2,-128,6,-16,170*,102*,21,
C#C[C@]1(O)CCC2C3CCC4=C/C(=N/OCC(=O)NC(C)C(=O)NC(CCSC)C(=O)O)CC[C@]4(C)C3CC[C@@]21C (some centres not stated),-2,-10,4,3,-1,0,/,/,
COc1cc(/C=C/c2nc3ccccc3c(=O)n2-c2ccccc2O)ccc1O,12,-11,-61,10,-13,60*,128*,15,
O=NN1CCCCC1,-3,-3,0,0,17,-2,/,/,
COc1cc(/C=C/c2nc3ccccc3c(=O)n2-c2cccc(O)c2)ccc1O,5,-7,-114,-1,-14,65*,153*,19,
Cn1c(O)c(/C=C/C=Nc2ccccc2)c(=O)n(C)c1=S,55*,-39,-17,29,-106,27*,45*,5,
SMILES,CRFBP-R2 agonist,RTF Ca sens inh,IDE cell activ,RTF Ca sens act,CRFR2-BP antag,IDE cell inh,IDE cell inh cf,HEK cytotox,others
COc1ccccc1-n1c(/C=C/c2ccc(O)cc2)nc2ccccc2c1=O,8,-14,-81,-1,-4,90*,128*,13,
Cc1cccc(-n2c(O)c(/C=C/C=Nc3ccccc3)c(=O)[nH]c2=O)c1,56*,-100,-49,77*,-52,38*,56*,8,
CCC1CN1P(=O)(N1CCCC1)N1CC1CC (configuration not stated),-1,1,2,-2,-14,/,/,/,
c1ccc(CCCN2CCN(CCOC(c3ccccc3)c3ccccc3)CC2)cc1,0,-14,0,0,18,-2,/,/,
O=c1cccc2n1C[C@@H]1C[C@@H]2CN(CC(O)c2ccc([N+](=O)[O-])cc2)C1 (some centres not stated),-1,-3,6,-3,0,/,/,/,
c1ccc(-c2cc(-c3ccccc3)[n+](-c3ccccc3)c(-c3ccccc3)c2)cc1,20,-5,-12,7,-13,2,/,/,
CN(C)[C@@H]1C(=O)C(C(N)=O)=C(O)[C@@]2(O)C(=O)C3=C(O)c4c(O)cccc4[C@@](C)(O)C3[C@H](O)C12 (some centres not stated),2,21*!,-1,10,-12,-1,/,/,RTF Ca inh conf=-5
Cc1ccc(N2C(=O)NC(=O)/C(=C/c3ccoc3)C2=O)cc1,11,-12,-27,1,-13,/,/,/,
N#CC(C#N)=Cc1ccc(-c2ccccc2F)o1,35,-36,2,36*,-54,-2,/,/,
O=[N+]([O-])c1ccc(NCc2ccccc2)c2nonc12,493*,/,/,/,i,34*,26*,16,

# Source: PubChem
